From PubChem BioAssay
The full list was thinned out, with hits kept by preference.
Artemis inh: blocks endonuclease activity of human Artemis; AID 686954; recombinant Artemis, quenched FAM hairpin cleavage fluorescence; inhibition, % at 10 µM; 30,000 tested, 0.78% active;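 active means at 10 µM dose, at least 30% inhibition, measured as corrected fluorescence normalized to stimulator and neutral control wells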
Target sequence (Q96SD1 whole entry, looked up): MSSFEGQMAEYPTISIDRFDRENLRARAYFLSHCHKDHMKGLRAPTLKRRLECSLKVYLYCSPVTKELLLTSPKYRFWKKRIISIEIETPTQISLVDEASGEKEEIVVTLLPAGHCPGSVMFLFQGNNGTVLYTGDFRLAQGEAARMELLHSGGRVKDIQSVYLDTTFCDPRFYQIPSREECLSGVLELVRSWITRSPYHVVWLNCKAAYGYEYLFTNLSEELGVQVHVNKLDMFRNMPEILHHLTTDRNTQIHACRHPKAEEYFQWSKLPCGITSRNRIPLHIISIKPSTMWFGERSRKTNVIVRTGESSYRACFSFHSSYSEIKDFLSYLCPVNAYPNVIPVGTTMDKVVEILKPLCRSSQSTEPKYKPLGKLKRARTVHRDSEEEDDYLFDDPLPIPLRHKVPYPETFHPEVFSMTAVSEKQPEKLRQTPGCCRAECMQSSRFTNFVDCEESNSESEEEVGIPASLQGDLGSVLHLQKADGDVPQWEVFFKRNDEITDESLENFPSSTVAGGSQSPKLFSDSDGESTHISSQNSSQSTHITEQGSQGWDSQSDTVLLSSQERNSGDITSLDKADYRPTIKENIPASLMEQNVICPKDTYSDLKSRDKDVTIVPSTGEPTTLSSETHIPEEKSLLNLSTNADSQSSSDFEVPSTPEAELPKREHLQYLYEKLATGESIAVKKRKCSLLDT
An asterisk follows results filed as active.

SMILES	Artemis inh
COc1cccc(C(=O)N/N=C/c2cn[nH]c2-c2ccc(OC)cc2OC)c1	7
Cc1n[nH]c(C)c1S(=O)(=O)N1CCN(C(=O)c2ccco2)CC1	-20
Nc1ccc2c(c1)C(=O)C(=O)c1ccccc1-2	71*
O=C(c1ccc(O)cc1)c1ccc(Cl)cc1	8
Cc1cc(=O)n2[nH]c(-c3ccc(Cl)cc3)cc2n1	-1
COc1cccc(Nc2nc(NCCO)c3ccccc3n2)c1	-7
O=C(O)CC(c1cccc2ccccc12)n1cccc1 (stereo not drawn)	-4
COc1cccc(NC(=O)CSc2nnc(-c3cc(-c4ccccn4)nc4ccccc34)o2)c1	5
CC(C)CCn1c(N2CCN(c3cccc(Cl)c3)CC2)nc2c1c(=O)[nH]c(=O)n2C	27
CC(=O)NC(CCS(C)(=O)=O)C(=O)Nc1ccc(F)cc1Cl (stereo not drawn)	-5
O=C(CCCSc1ccccc1)Nc1nc(-c2ccccn2)cs1	58*
COC(=O)CCCCCNc1ccc(C(=O)OC)cc1N	8
CCOc1cc2c(C#N)c(N3CCOCC3)nc(N)c2c(N)n1	29
CCCC(=O)Nc1ccc(N2CCOCC2)cc1	-13
Cc1ccc(-c2csc3ncn(-n4c(C)ccc4C)c(=O)c23)o1	13
CC(C)(C)c1cc(/C=N/NC(=O)Cc2nc3ccccc3[nH]2)cc(C(C)(C)C)c1O	32*
COc1cccc(-c2cc(C(F)(F)F)n3ncc(C(=O)O)c3n2)c1	-2
O=C(Nc1nc2ccccc2s1)C1CC(=O)N(c2ccc(Cl)cc2)C1 (stereo not drawn)	5
CCCC(=O)Nc1ccc(N2CCCCC2)cc1	-6
CCOC(=O)/C(C#N)=C/C1=C(N2CCCC2)CC(C)(CC)OC1 (stereo not drawn)	5
Cn1nnnc1SCC(=O)Nc1ccccc1N1CCCCC1	-2
Nc1ccc2nc(-c3ccccn3)[nH]c2c1	45*
Cn1cccc1CC(=O)N/N=C\c1cccs1	-4
CC/C(=C1/C(=O)CC(C)(C)C(C(=O)OC)C1=O)N1CCCC1 (stereo not drawn)	0
Brc1ccccc1C1=Nn2c(nnc2-c2ccccc2)SC1	6
SMILES	Artemis inh
CCC(=O)N1CCCc2cc(S(=O)(=O)N3CCN(c4ccccn4)CC3)ccc21	-7
Cc1[nH]n2c(=O)cc(C(C)(C)C)nc2c1-c1ccccc1	15
COc1ccccc1NC(=O)c1[nH]c(C)c(C(C)=O)c1C	-4
Cc1cc(/C=N/n2cnnc2)c(C)n1-c1ccc(OCc2ccc(Cl)cc2Cl)cc1	42*
COc1cccc(NC(=O)N2CCN(c3ccc(C(F)(F)F)cn3)CC2)c1	-5
COc1ccccc1NC(=O)CN1CCN(CC(=O)Nc2ccc(OCc3ccccc3)cc2)CC1	5
CCN(CC)c1ccc(C(=O)n2cnc3ccccc32)cc1	30*
CCn1c(NN)nc2sc3c(c2c1=O)CCC3	1
COc1ccc(C(=O)c2ccc(Cl)cc2)cc1	-2
CCN(CC)c1ccc(C2C(C(C)=O)C(=O)CC(C)(O)C2C(C)=O)cc1 (stereo not drawn)	-1
C=CCOC(=O)C1=C(C)NC(SC)=C(C#N)C1c1ccc(OCC)cc1 (stereo not drawn)	0
CCC(=O)Nc1ccc(N2CCN(Cc3ccccc3)CC2)cc1	11
O=C(CSc1nc(-c2ccccc2)cc(=O)[nH]1)N1CCOCC1	4
CC1(C)CC(=O)C=C(OC(=O)c2ccc(Cl)cc2)C1	4
Cc1cccc(C(=O)N2CCN(c3ccc([N+](=O)[O-])c(N4CCOCC4)c3)CC2)c1	2
CC1CCc2nc(NC(=O)CN3CCN(c4ccccc4)CC3)sc2C1 (stereo not drawn)	5
CCn1c(SCC(=O)c2ccc(O)c(O)c2)nnc1-c1ccccc1OC	30*
Cc1[nH]n(-c2ccccc2)c(=O)c1-c1cccc(Cl)c1	7
Cc1ccc2c(c1)c(=O)c1c3n2CCN(C(=O)CCl)C3CC1 (stereo not drawn)	34*
O=C(Nc1ccccc1C(=O)N1CCN(Cc2ccccc2)CC1)c1ccccn1	-4
CCn1c(=O)c(C(=O)NCc2ccccn2)c(O)c2ccccc21	-5
COc1ccccc1C(=O)Nc1ccc(N2CCCCC2)cc1	2
CCOC(=O)C1CCCN(Cc2nc(N)nc(Nc3ccc(Cl)cc3)n2)C1 (stereo not drawn)	34*
Cc1cc(NC(=O)COC(=O)CCCOc2ccc(Cl)cc2C)no1	0
O=C(c1ccccc1-c1ccccc1)N1CCCC1	-11
SMILES	Artemis inh
CCC(Sc1nc2ccccc2s1)C(=O)Nc1cc(C)on1 (stereo not drawn)	8
O=C1C(C=Nc2ccccc2)=C(O)c2ccccc21	4
C=CCn1c(N)c(C(=O)OCCC)c2nc3ccccc3nc21	40*
CCOc1cccc(C(=O)NC(=S)Nc2ccc(N3CCCC3)cc2)c1	43*
COc1ccc(Nc2nc(NCc3ccco3)nc(N/N=C/c3ccccc3)n2)cc1	72*
Cc1cc(/C=N/n2cnnc2)c(C)n1-c1cccc(Cl)c1	10
Cc1ccc(Nc2nc(N)nc(CN3CCN(Cc4ccc5c(c4)OCO5)CC3)n2)cc1	1
CSc1nc(N(CCO)CCO)c2sc3nc(-c4ccco4)c4c(c3c2n1)CCC4	46*
CCC1C(=O)Nc2nc(-c3ccccc3)c(-c3ccccc3)n2N=C1C (stereo not drawn)	8
c1ccc(-c2nc(N3CCOCC3)c3ccccc3n2)nc1	8
Cc1ccc(C2CN(c3ccccc3)CC2C(=O)c2ccc(F)cc2)cc1 (stereo not drawn)	-1
O=C(Nc1cccnc1)C1(F)C(F)(F)C(F)(F)C(F)(F)C(F)(F)C1(F)F	-2
Fc1ccc(C2=Nn3c(nnc3-c3n[nH]c4c3CCC4)SC2)cc1	5
COc1ccc(NC(=O)c2cccs2)cc1	-5
O=C(CCCCCC(=O)N(CCO)CCO)N(CCO)CCO	-5
COc1cccc(C2CC(c3ccc(Cl)cc3Cl)Nc3nc(N)nn32)c1 (stereo not drawn)	0
CCOC(=O)c1ccc(NC(=O)CNS(=O)(=O)c2ccccc2)cc1	0
Cc1cc(C)n(C(=O)CSc2nnc(SCC(=O)n3nc(C)cc3C)s2)n1	0
COCCCn1c(=N)c(C(=O)NC2CCCCC2)cc2c(=O)n3ccccc3nc21	2
Cc1cc(Cl)ccc1OCCCC(=O)NCC1CCCO1 (stereo not drawn)	4
Cc1c(Cl)c(-c2n[nH]c(=S)n2-c2ccc(F)cc2)nn1C	-1
CCOC(=O)N1CCN(Cc2nc(N)nc(Nc3ccc(Oc4ccccc4)cc3)n2)CC1	39*
Cc1nc(=S)n(-c2ccccc2)[nH]1	-5
CCOc1cc(C)c(Cl)cc1S(=O)(=O)NCC1CCCO1 (stereo not drawn)	0
O=C(Cc1cn2ccsc2n1)Nc1nc2c(s1)CN(Cc1ccccc1)CC2	57*
COc1ccc(-c2nnc(SCC(=O)NC(C)C)n2CC2CCCO2)cc1OC (stereo not drawn)	-6
CCc1ccc(N2CC(C(=O)Nc3nccs3)CC2=O)cc1 (stereo not drawn)	-10
CCOC(=O)/C=c1\s/c(=C(\C#N)C(=O)OCC)n(-c2ccccc2)c1=O	31*
c1ccc(-c2c(-c3ccccc3)n(Cc3ccco3)c3ncnc(NCCCn4ccnc4)c23)cc1	44*
